# Experiments:
# Test in all cases: DAPPL (digital affinity profiling via proximity ligation, sequencing); 10 mM Tris-HCl pH 7.5, 50 mM NaCl, 1 mM DTT, 4% glycerol, room temperature, 30 min; GST-TFs on glutathione beads, 16-mer random dsDNA library, 0.1% formaldehyde crosslink after washing; high values mean tight binding
# FLI1 = molecular target: T1, FLI1 (Homo sapiens, UniProt Q01543 1-452); conditions: protein: recombinant; tags: N-terminal GST; dsDNA, one strand shown
# T1 sequence: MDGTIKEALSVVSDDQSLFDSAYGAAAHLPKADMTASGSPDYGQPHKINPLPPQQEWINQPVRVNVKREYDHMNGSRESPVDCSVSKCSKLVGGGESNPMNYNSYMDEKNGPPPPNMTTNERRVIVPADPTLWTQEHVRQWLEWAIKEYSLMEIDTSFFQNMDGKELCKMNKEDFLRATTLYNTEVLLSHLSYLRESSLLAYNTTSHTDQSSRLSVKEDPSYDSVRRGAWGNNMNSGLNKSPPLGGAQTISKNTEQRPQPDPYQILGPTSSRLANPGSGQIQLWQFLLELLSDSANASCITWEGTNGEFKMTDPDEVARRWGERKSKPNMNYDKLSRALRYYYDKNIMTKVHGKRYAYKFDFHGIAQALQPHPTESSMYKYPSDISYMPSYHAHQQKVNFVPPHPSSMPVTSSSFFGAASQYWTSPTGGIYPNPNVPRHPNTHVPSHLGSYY
# In short: (§1)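 Binding signal is given per hexamer as its read frequency for a factor divided by its frequency in the tag-only sample. GST-fused human transcription factors were expressed in yeast, captured on glutathione beads, barcoded with DNA and pooled with that sample, then incubated with 200 nmole of a 16-mer random double-stranded DNA library in Tris/NaCl/DTT/glycerol buffer for 30 min at room temperature. The pools were then washed, crosslinked, proximity-ligated, amplified by PCR and sequenced on an Illumina NextSeq500.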
# ELK1 = molecular target: T2, ELK1 (Homo sapiens, UniProt P19419 1-428); conditions: protein: recombinant; tags: N-terminal GST; dsDNA, one strand shown
# T2 sequence: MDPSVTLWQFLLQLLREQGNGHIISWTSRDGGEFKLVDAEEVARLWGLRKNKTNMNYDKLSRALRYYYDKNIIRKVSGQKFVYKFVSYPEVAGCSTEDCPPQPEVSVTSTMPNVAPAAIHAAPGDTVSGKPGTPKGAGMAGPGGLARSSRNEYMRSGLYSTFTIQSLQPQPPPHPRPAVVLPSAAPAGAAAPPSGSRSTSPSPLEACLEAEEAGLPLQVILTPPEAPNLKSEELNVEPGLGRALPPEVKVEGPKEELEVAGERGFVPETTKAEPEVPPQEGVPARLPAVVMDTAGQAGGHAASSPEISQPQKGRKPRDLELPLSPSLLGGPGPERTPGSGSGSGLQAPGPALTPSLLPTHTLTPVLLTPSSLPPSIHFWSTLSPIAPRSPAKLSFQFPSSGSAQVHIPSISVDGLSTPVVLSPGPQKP
# In short: as §1
# GABPA = molecular target: T3, GABPA (Homo sapiens, UniProt Q06546 1-454); conditions: protein: recombinant; tags: N-terminal GST; dsDNA, one strand shown
# T3 sequence: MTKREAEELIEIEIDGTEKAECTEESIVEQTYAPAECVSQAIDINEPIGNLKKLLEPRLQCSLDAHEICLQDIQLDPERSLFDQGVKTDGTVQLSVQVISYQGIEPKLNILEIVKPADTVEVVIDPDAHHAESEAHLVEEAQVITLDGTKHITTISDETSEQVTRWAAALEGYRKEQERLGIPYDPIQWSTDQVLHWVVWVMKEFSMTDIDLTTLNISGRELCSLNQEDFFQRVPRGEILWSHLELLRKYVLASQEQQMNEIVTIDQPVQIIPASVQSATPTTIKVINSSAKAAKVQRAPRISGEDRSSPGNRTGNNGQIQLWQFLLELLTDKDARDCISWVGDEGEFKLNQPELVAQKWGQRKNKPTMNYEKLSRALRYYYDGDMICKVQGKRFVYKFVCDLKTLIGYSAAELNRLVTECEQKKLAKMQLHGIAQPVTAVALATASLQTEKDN
# In short: as §1
# ERG = molecular target: T4, ERG (Homo sapiens, UniProt P11308 1-479); conditions: protein: recombinant; tags: N-terminal GST; dsDNA, one strand shown
# T4 sequence: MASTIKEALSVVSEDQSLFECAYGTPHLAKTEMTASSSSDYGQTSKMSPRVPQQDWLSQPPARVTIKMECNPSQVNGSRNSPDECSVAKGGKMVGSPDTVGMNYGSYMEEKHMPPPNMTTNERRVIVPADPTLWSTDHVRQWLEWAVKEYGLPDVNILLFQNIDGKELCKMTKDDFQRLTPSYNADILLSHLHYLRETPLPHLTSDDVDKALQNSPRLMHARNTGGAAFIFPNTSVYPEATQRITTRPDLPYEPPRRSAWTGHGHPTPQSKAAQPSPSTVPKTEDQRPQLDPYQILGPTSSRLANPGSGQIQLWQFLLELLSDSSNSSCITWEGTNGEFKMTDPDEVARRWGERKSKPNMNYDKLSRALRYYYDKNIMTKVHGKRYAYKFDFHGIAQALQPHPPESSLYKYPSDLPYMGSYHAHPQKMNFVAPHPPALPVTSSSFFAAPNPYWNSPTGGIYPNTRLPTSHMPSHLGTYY
# In short: as §1
# ELF1 = ELF1 (Homo sapiens, UniProt P32519 1-619); conditions: protein: recombinant; tags: N-terminal GST; dsDNA, one strand shown
# In short: as §1
# EHF = molecular target: T5, EHF (Homo sapiens, UniProt Q9NZC4 1-300); conditions: protein: recombinant; tags: N-terminal GST; dsDNA, one strand shown
# T5 sequence: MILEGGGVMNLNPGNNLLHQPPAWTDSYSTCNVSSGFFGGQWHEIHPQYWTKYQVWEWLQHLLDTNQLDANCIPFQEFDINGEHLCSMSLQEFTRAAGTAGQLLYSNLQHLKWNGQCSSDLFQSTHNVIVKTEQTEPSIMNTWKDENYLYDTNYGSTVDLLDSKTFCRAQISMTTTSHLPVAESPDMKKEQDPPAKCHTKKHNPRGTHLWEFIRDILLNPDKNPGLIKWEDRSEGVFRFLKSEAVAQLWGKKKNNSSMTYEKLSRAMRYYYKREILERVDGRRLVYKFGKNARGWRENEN
# In short: as §1
# SPI1 = SPI1 (Homo sapiens, UniProt P17947 1-270); conditions: protein: recombinant; tags: N-terminal GST; dsDNA, one strand shown
# In short: as §1
# SPIB = SPIB (Homo sapiens, UniProt Q01892 1-262); conditions: protein: recombinant; tags: N-terminal GST; dsDNA, one strand shown
# In short: as §1
# ELK3 = molecular target: T6, ELK3 (Homo sapiens, UniProt P41970 1-407); conditions: protein: recombinant; tags: N-terminal GST; dsDNA, one strand shown
# T6 sequence: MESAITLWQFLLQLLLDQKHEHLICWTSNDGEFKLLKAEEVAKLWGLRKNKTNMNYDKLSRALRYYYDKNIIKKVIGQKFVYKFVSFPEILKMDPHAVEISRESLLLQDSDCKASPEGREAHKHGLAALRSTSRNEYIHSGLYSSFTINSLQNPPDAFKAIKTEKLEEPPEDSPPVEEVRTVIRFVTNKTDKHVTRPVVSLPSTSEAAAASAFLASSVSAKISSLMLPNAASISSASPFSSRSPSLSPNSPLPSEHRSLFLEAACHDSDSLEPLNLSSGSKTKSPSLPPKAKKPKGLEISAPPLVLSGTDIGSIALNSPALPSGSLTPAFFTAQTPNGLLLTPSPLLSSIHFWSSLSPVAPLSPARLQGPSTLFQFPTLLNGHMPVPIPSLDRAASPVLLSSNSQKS
# In short: as §1
# FEV = molecular target: T7, FEV (Homo sapiens, UniProt Q99581 1-238); conditions: protein: recombinant; tags: N-terminal GST; dsDNA, one strand shown
# T7 sequence: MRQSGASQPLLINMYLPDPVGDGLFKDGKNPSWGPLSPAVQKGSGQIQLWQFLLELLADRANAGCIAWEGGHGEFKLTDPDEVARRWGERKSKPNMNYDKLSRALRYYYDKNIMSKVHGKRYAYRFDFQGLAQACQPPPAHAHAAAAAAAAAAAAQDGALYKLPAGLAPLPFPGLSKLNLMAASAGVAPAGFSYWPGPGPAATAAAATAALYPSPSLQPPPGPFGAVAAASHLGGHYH
# In short: as §1
# ETV5 = ETV5 (Homo sapiens, UniProt P41161 1-510); conditions: protein: recombinant; tags: N-terminal GST; dsDNA, one strand shown
# In short: as §1
# HSF1 = HSF1 (Homo sapiens, UniProt Q00613 1-529); conditions: protein: recombinant; tags: N-terminal GST; chain copies: 3; dsDNA, one strand shown
# In short: as §1
# SPIC = molecular target: T8, SPIC (Homo sapiens, UniProt Q8N5J4 1-248); conditions: protein: recombinant; tags: N-terminal GST; dsDNA, one strand shown
# T8 sequence: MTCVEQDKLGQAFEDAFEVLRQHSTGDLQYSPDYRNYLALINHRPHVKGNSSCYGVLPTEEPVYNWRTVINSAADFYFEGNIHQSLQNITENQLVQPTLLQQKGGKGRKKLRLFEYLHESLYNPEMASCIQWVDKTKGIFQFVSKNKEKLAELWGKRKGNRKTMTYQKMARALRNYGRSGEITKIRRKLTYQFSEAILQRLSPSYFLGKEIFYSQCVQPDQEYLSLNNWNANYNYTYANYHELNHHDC
# In short: as §1
# ELK4 = molecular target: T9, ELK4 (Homo sapiens, UniProt P28324-2 1-405); conditions: protein: recombinant; tags: N-terminal GST; dsDNA, one strand shown
# T9 sequence: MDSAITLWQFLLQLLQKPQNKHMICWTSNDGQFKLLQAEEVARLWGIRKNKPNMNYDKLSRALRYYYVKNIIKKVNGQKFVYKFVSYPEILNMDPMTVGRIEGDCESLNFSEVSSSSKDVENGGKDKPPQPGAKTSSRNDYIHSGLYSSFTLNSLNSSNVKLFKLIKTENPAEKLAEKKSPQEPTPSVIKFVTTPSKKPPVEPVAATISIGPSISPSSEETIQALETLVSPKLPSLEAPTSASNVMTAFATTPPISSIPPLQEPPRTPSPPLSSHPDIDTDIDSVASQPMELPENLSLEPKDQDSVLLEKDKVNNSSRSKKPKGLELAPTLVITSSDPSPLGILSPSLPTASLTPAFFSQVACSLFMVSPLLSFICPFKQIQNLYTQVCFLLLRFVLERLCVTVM
# In short: as §1
# ETV2 = molecular target: T10, ETV2 (Homo sapiens, UniProt O00321 1-342); conditions: protein: recombinant; tags: N-terminal GST; dsDNA, one strand shown
# T10 sequence: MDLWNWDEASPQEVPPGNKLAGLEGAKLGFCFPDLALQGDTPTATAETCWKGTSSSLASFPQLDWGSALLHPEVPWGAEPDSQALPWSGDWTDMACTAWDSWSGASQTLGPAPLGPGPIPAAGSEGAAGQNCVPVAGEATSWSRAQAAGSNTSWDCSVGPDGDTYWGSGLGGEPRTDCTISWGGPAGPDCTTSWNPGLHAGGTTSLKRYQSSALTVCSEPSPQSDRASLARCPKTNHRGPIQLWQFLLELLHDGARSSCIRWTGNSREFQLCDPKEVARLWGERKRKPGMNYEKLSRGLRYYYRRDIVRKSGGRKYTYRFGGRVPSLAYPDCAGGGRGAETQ
# In short: as §1
# CRX = CRX (Homo sapiens, UniProt O43186 1-299); conditions: protein: recombinant; tags: N-terminal GST; dsDNA, one strand shown
# In short: as §1
# ETV1 = ETV1 (Homo sapiens, UniProt P50549 1-477); conditions: protein: recombinant; tags: N-terminal GST; dsDNA, one strand shown
# In short: as §1
# Chain of SPIB (Q01892 whole entry): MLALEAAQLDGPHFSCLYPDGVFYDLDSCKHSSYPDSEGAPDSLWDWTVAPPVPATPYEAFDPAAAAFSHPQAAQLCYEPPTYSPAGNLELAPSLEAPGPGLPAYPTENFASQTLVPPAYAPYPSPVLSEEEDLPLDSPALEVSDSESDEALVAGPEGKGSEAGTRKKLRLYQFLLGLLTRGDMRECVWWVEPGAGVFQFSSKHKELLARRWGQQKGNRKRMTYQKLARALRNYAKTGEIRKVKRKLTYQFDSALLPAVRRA
# Chain of HSF1 (Q00613 whole entry): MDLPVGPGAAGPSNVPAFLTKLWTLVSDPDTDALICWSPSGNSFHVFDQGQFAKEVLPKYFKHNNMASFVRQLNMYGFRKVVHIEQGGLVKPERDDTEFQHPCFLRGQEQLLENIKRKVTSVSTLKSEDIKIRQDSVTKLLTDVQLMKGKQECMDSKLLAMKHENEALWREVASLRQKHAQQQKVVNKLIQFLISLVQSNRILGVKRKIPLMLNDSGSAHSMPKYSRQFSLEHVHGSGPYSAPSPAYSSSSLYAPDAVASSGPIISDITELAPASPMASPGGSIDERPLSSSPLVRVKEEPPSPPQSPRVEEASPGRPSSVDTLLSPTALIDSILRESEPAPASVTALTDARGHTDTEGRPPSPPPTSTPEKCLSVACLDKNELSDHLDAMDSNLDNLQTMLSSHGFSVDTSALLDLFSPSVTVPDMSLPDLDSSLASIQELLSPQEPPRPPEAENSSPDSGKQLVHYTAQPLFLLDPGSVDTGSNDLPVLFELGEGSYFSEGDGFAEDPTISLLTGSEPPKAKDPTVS
# Chain of CRX (O43186 whole entry): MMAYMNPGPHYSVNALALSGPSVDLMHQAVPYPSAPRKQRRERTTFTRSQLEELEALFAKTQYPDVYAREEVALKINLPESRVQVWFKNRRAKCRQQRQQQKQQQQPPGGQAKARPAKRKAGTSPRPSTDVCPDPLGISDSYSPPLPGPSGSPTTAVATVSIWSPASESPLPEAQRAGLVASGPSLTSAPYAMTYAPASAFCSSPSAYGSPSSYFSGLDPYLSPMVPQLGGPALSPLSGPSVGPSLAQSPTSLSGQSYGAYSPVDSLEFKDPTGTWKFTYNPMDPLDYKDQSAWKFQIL
# Chain of ETV5 (P41161 whole entry): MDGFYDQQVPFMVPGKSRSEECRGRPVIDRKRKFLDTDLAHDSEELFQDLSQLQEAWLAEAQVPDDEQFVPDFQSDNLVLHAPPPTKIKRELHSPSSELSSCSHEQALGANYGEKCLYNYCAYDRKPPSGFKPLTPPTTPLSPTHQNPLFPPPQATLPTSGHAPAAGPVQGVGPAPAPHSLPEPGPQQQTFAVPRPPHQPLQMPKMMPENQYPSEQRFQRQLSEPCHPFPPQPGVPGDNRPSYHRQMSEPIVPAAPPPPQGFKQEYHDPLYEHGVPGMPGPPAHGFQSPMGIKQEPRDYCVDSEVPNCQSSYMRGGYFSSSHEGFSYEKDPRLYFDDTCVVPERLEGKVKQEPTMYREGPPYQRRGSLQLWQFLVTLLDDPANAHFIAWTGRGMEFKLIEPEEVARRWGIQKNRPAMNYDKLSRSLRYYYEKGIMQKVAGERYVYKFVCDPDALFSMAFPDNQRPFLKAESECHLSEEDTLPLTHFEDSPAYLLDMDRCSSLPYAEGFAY
# Chain of ETV1 (P50549 whole entry): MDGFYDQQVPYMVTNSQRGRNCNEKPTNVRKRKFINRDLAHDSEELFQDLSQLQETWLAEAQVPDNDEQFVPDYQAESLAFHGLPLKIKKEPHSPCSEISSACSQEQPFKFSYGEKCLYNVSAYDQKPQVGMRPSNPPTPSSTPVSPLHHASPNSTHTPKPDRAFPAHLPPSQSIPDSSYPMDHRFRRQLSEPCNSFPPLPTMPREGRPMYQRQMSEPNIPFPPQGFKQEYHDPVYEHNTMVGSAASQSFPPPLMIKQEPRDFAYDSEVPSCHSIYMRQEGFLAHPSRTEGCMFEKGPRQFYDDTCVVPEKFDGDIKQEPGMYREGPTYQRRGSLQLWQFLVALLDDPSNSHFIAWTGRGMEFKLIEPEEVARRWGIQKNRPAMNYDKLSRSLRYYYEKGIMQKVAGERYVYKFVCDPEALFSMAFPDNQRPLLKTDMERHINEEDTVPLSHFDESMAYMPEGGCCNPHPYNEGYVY
# Chain of ELF1 (P32519 whole entry): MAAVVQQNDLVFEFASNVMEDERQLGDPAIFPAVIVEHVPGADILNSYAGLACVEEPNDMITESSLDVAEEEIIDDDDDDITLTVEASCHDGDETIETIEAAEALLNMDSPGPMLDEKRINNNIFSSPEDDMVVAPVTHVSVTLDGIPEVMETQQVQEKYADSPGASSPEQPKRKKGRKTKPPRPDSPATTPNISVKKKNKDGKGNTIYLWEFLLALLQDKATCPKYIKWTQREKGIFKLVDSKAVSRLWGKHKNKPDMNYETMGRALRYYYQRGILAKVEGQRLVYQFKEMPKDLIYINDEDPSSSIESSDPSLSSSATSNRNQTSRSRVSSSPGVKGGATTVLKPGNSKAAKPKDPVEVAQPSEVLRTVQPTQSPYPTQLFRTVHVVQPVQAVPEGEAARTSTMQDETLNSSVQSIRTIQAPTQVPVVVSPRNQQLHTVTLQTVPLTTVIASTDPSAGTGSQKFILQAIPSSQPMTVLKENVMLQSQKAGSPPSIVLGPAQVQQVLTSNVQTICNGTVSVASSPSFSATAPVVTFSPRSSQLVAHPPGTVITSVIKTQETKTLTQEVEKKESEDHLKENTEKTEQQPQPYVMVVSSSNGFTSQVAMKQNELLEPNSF
sequence,measurement,setting,value
TAACGG,binding signal,FLI1,"1.1 fold enrichment (6-mer frequency, TF over GST control)"
same,binding signal,ELK1,"1.18 fold enrichment (6-mer frequency, TF over GST control)"
same,binding signal,GABPA,"1.03 fold enrichment (6-mer frequency, TF over GST control)"
same,binding signal,ERG,"1.08 fold enrichment (6-mer frequency, TF over GST control)"
same,binding signal,ELF1,"1.03 fold enrichment (6-mer frequency, TF over GST control)"
same,binding signal,EHF,"1.14 fold enrichment (6-mer frequency, TF over GST control)"
same,binding signal,SPI1,"1.21 fold enrichment (6-mer frequency, TF over GST control)"
same,binding signal,SPIB,"1.13 fold enrichment (6-mer frequency, TF over GST control)"
same,binding signal,ELK3,"1.03 fold enrichment (6-mer frequency, TF over GST control)"
same,binding signal,FEV,"1.1 fold enrichment (6-mer frequency, TF over GST control)"
same,binding signal,ETV5,"1.09 fold enrichment (6-mer frequency, TF over GST control)"
same,binding signal,HSF1,"1.03 fold enrichment (6-mer frequency, TF over GST control)"
same,binding signal,SPIC,"1.07 fold enrichment (6-mer frequency, TF over GST control)"
same,binding signal,ELK4,"1.02 fold enrichment (6-mer frequency, TF over GST control)"
same,binding signal,ETV2,"1.11 fold enrichment (6-mer frequency, TF over GST control)"
same,binding signal,CRX,"1.21 fold enrichment (6-mer frequency, TF over GST control)"
same,binding signal,ETV1,"1.04 fold enrichment (6-mer frequency, TF over GST control)"

# — paper PMC7862700, “An all-to-all approach to the identification of sequence-specific readers for epigenetic DNA modifications on cytosine”
